From PubChem BioAssay
This is a sample that favours compounds with a hit; in the whole collection about 22% have one here.
Pf growth 96h: Primary qHTS for delayed death inhibitors of the malarial parasite plastid, 96 hour incubation | P. falciparum luciferase reporter growth, 96 h | Potency, µM (top dose mostly 28.7 µM), for the others: at the highest dose activity change, negative = inhibition, hits mostly inhibitors | actives 6.9% (n = 320,000); also: potency is read from the fitted curve at half-maximal effect; % is scaled to controls: 0 for no effect and ±100 for the full control effect
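P. falciparum expressing integrated firefly luciferase grown in erythrocytes (2% hematocrit, 0.05% parasitemia final) with compounds for 96 hours at 37 C, 5% CO2. Growth inhibition read as loss of luminescence after adding luciferase detection reagent.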
LmPK inhibitor: qHTS Assay for Inhibitors of Leishmania Mexicana Pyruvate Kinase (LmPK); actives 0.37% (n = 290,000); Potency, µM (highest dose often 57.5 µM), for inactives: at the highest dose activity change, negative = inhibition, usual class: inhibitors; Q27686; purified LmPK, Kinase-Glo ATP luminescence, 1 h; AID 1721, 2009; also: potency is read from the fitted curve at half-maximal effect; % is scaled to controls: 0 for no effect and ±100 for the full control effect
Target sequence (Q27686 whole entry, looked up): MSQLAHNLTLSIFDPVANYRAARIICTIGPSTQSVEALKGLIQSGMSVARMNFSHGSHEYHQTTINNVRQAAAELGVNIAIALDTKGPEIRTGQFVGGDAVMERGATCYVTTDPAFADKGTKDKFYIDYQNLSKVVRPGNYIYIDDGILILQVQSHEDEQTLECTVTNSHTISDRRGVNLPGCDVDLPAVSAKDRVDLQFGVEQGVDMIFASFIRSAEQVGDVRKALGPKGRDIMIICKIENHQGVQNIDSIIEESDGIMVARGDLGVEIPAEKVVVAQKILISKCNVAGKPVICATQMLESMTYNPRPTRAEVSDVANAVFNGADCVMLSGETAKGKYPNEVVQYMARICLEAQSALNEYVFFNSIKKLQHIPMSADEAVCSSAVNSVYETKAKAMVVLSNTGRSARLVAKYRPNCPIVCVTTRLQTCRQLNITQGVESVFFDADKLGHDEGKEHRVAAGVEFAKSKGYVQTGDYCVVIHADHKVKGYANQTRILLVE
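Kinase-Glo luminescence read after 1 h RT reaction of 0.1 nM LmPK with 0.5 mM PEP and 0.1 mM ADP. Activity scaled between uninhibited and enzyme-free controls.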
Cycloheximide cs: Cycloheximide Counterscreen for Small Molecule Inhibitors of Shiga Toxin | cell reporter, cycloheximide protein synthesis inhibition counterscreen | max response, % | actives 12% (n = 300,000) | AID 2314, 2010; in the data active = max response mostly above about 13%, no sharp cut-off; inactive = mostly below about 14%; also: read at 38.3 µM for the half of the compounds with a filed dose; 0% is about no effect
Pf growth 48h: Primary qHTS for delayed death inhibitors of the malarial parasite plastid, 48 hour incubation. P. falciparum luciferase growth in erythrocytes, 48 h. Potency, µM (doses to about 28.7 µM), for inactives: at the highest dose activity change, negative = inhibition, most hits filed as inhibitors. actives 5.9% (n = 310,000); also: potency is read from the fitted curve at half-maximal effect; % is scaled to controls: 0 for no effect and ±100 for the full control effect
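First compound was added to culture medium, then infected red cells at 0.1% parasitemia and 2% hematocrit (final). After incubation at 37 C under 5% CO2, luciferase detection reagent was dispensed and light output recorded.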
Shiga toxin inh: A qHTS for Small Molecule Inhibitors of Shiga Toxin; Vero cells, Shiga toxin protein synthesis inhibition reporter; inhibition, % at 38.7 µM; actives 9.2% (n = 290,000); AID 2315, 2010; in the data active = inhibition mostly above about 28%, no sharp cut-off; inactive = mostly below about 43%; also: 0% is about no effect
Active calls of the source: *; ? = inconclusive; . = not tested or not shown. Unless noted, calls follow the shape of the dose curve; as a rule, active = well fitted inhibition curve with a large enough effect; inconclusive = small, poorly fitted or top-dose-only effect, or another doubt; inactive = no such curve, though single readings can be large or run the other way.

SMILES | Pf growth 96h | LmPK inhibitor | Cycloheximide cs | Pf growth 48h | Shiga toxin inh
CCOC(=O)N/N=C/c1ccc(OCCSc2ccc(Cl)cc2)c(OC)c1 | 2.1µM* | 1% | -1 | 5.2µM* | -8
Cc1nc2ccc(S(=O)(=O)Nc3cccc(-c4nc5cccnc5s4)c3)cc2s1 | -19% | 5% | 7 | 20% | 16
CCN(C(=O)COC(=O)c1cccs1)c1c(N)n(Cc2ccccc2)c(=O)[nH]c1=O | 26% | . | . | 30% | .
CC(CNC(=O)CN1C(=O)c2cccnc2Oc2ccc(Cl)cc21)c1ccccc1 (stereo not given) | ? | 4% | -8 | -10% | -11
COc1cc(Cl)ccc1OCc1cc(C(=O)NC(C)Cc2cnccn2)no1 (stereo not given) | 0% | -4% | 42* | 26% | 70*
Cc1nc(/C(N)=N/OC(=O)Cc2ccccc2)no1 | ? | 0% | 16 | 51% | 17
Cc1cc(=O)[nH]c(N/N=C/c2c(C)nn(-c3ccccc3)c2C)n1 | -25% | 1% | 3 | 12µM* | 9
Cc1ccc2nc(NC(=O)C3CCN(C(=O)c4ccc(F)cc4)CC3)sc2c1 | -13% | -2% | 26 | -10% | 18
CCOC(=O)c1ccc(NC(=S)Nc2ccccc2)cc1 | 34% | -1% | 9 | 44% | 18
Cc1nn(-c2ccccc2)c2sc(C(=O)N3CCCCC3)cc12 | 2% | 0% | 48* | 46% | 114*
CCOC(=O)/C=C/C(=O)Nc1ccc(S(=O)(=O)Nc2cc(C)on2)cc1 | 26% | -2% | -3 | 10µM* | 3
CCN(Cc1cccc(F)c1)C(=O)c1ccc2ccccc2n1 | 6% | 3% | 40* | 18% | 62
CCOC(=O)c1[nH]c2ccc(OC)cc2c1NC(=O)CCN1CCCC(C)C1 (stereo not given) | ? | -6% | 0 | 8% | -13
c1ccc(-c2cnc(SCCN3CCOCC3)n2CC2CCCO2)cc1 (stereo not given) | ? | -8% | -2 | -7% | -4
O=C(OCc1cccc(F)c1)c1ccc2c(=O)n3c(nc2c1)CCC3 | ? | 6% | 15 | 0% | 30
O=C(Nc1ccccc1-c1nc2ccccc2[nH]1)c1ccc(N2C(=O)CCC2=O)cc1 | ? | 5% | 1 | ? | -7
COc1ccccc1N1CCN(C(=O)C(C)N(c2ccc(C)cc2)S(C)(=O)=O)CC1 (stereo not given) | . | -10% | 5 | ? | 10
N#CCCN/N=C(\Cc1nc2ccccc2[nH]1)c1ccccc1 | ? | 11% | 19 | . | 39
O=C1C(Cc2ccc(F)cc2)SC(=Nc2ccccc2)N1c1ccccc1 (stereo not given) | ? | 4% | -1 | 10µM* | -11
O=c1c2oc3nc4c(cc3c2ncn1CCCc1ccccc1)CCCC4 | ? | 0% | 20* | ? | 70*
CCCCCNc1nc(NCCCO)c(C#N)c2c1CN(C)CC2 | 12µM* | 3% | -2 | . | -3
CCSC[C@H](NC(=O)[C@H](C)N)C(=O)N[C@@H](CC(=O)O)C(=O)N[C@H](C(=O)N[C@@H](C)C(=O)N[C@H](C(=O)N[C@@H](CSCC)C(=O)N[C@H](C(=O)N[C@H](C(=O)N[C@@H](Cc1cnc[nH]1)C(=O)N[C@@H](CCCNC(=N)N)C(=O)N[C@@H](CC(C)C)C(=O)N[C@@H](C)C(=O)NCC(=O)N[C@@H](CC(C)C)C(=O)N[C@@H](CC(C)C)C(=O)N[C@@H](CO)C(=O)N[C@@H](CCCNC(=N)N)C(=O)N[C@@H](CO)C(=O)NCC(=O)NCC(=O)N[C@H](C(=O)N[C@H](C(=O)N[C@@H](CCCCN)C(=O)N[C@@H](CC(N)=O)C(=O)N[C@@H](CC(N)=O)C(=O)N[C@@H](Cc1ccccc1)C(=O)N[C@H](C(=O)N1CCC[C@H]1C(=O)N[C@H](C(=O)N[C@@H](CC(N)=O)C(=O)N[C@H](C(=O)NCC(=O)N[C@@H](CO)C(=O)N[C@@H](CCCCN)C(=O)N[C@@H](C)C(=O)N[C@@H](Cc1ccccc1)C(N)=O)C(C)C)[C@@H](C)O)C(C)C)C(C)C)C(C)C)[C@@H](C)O)C(C)C)[C@@H](C)O)[C@@H](C)O | . | . | 5 | . | -4
c1ccc(SCc2cn(C[C@H]3CC[C@@H]([C@@H]4CC[C@H](Cn5cc(CSc6ccccc6)nn5)O4)O3)nn2)cc1 | 15µM* | -2% | 1 | -15% | -6
CCCn1c(SCc2ccccc2)nc2c1c(=O)[nH]c(=O)n2C | . | -1% | 4 | -24% | -27
O=C(CSc1nc2cc(S(=O)(=O)N3CCOCC3)ccc2o1)NC1CCCc2ccccc21 (stereo not given) | ? | 5% | 0 | 9.3µM* | 18
SMILES | Pf growth 96h | LmPK inhibitor | Cycloheximide cs | Pf growth 48h | Shiga toxin inh
O=C1c2ccccc2C(=O)N1c1cccc(-c2csc(Nc3ccc4c(c3)OCO4)n2)c1 | 10µM* | 0% | 20* | 18% | 71*
Cc1ccc2nc(-c3cccnc3)c(NC3CCCCC3)n2c1 | -8% | -1% | -1 | ? | -13
CCn1c(SCC(=O)Nc2ccc(N3CCOCC3)cc2)nnc1-c1ccco1 | 10µM* | . | . | -1% | .
COc1ccc(OCc2nnc(SCC(=O)Nc3nnc(C4CC4)s3)n2C)cc1 | 11% | 2% | -5 | -9% | 8
COc1ccc(/C=N/O)cc1COc1ccc(NC(C)=O)cc1 | 7.4µM* | 0% | -1 | 7% | 9
Nc1cc(C(=O)OCC(=O)N2CCC(Cc3ccccc3)CC2)ccc1Cl | ? | . | . | 5% | .
O=C(COc1ccc(Br)cc1)Nc1nc(-c2cccnc2)cs1 | 3% | 3% | 1 | 1% | -4
Cc1cc(C)c(C(=O)Nc2ccc(Br)c(C(F)(F)F)c2)c(C)c1 | 9.3µM* | -3% | 8 | 13µM* | 15
